Screening data as filed in PubChem BioAssay.
ADAM10 inh: human ADAM10 inhibitors, primary screen, biochemical, QFRET, HTS; Disintegrin and metalloproteinase domain-containing protein 10 (Homo sapiens), O14672; recombinant ADAM10, EDANS/DABCYL FRET peptide cleavage, 3 h; inhibition, % at 7 µM; actives 0.62% (n = 370,000);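 active = inhibition above a per-campaign cutoff equal to the mean of compounds falling between control-based bounds plus 3 SD, cut at about 20% in these data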;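 also: 0% = DMSO wells while the 100% control is not disclosed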
ADAM17 inh: ADAM17 inhibitors, primary screen, biochemical, QFRET; recombinant ADAM17, EDANS/DABCYL FRET peptide cleavage; inhibition, % at 6.95 µM; actives 0.83% (n = 370,000); AID 720648, 2013;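 active = inhibition above the mean of compounds lying between control limits plus 3 SD, set per campaign, cut at about 8.5% in these data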;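 also: 0% = DMSO-only wells as the low control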
Target sequence (P78536 215-824 limits assumed): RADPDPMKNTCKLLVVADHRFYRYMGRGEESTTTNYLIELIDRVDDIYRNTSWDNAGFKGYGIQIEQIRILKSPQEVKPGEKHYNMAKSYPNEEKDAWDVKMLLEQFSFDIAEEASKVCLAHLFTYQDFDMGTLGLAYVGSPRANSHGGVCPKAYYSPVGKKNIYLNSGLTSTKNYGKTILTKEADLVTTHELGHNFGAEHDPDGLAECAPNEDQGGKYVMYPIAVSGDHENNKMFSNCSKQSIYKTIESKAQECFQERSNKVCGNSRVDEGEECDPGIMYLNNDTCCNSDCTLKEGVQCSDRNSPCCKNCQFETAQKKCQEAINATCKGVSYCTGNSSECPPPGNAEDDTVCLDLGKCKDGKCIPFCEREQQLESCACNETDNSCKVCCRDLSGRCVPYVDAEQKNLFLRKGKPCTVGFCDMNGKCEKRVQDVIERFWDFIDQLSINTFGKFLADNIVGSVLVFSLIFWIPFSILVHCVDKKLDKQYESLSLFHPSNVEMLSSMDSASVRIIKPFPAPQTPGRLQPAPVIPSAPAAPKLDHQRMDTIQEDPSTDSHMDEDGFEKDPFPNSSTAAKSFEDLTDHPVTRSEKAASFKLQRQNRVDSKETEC
aDG glyco act: activators of alpha-DG glycosylation, primary screen, uHTS, Pro5-aDG cells, AlphaScreen; activation, % at 10 µM; AID 624168, 2012; alpha-DG glycosylation AlphaScreen (IIH6); 0% Pro5, 100% B10-LARGE cell signal; actives 0.22% (n = 360,000);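 active = activation of at least 8% versus controls, or a plate z-score of at least 8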;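 also: Pro5 are CHO cells carrying HIG-tagged alpha-DG that lacks glycosylation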
NR3A LBD binder: binders of NR3A ligand-binding domain, primary screen, biophysical, differential scanning fluorimetry, uHTS; NR3A LBD differential scanning fluorimetry, Tm shift; 0% = protein alone, 100% = glycine-bound protein; actives 2.5% (n = 340,000); AID 1259313, 2017; Glutamate receptor ionotropic, NMDA 3A (GRIN3A) ligand-binding domain; Tm shift relative to glycine control, % at 25 µM;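 active = melting temperature shift of at least 10% of the positive control shift, at one fixed dose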
FAS TE block: FAS thioesterase domain inhibitors, primary screen, biochemical, fluorescence intensity, uHTS. actives 0.67% (n = 360,000). AID 602261, 2012. recombinant FAS-TE, OMFH fluorogenic substrate, fluorescence endpoint. inhibition, % at 15 µM;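 active = compounds whose normalised, plate-corrected inhibition of enzyme fluorescence in the single-dose primary screen is 50% or more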;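 also: 0% = DMSO with enzyme and 100% = substrate without enzyme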
Active calls of the source: *; i = inactive; · = no result given. Rows were chosen to be rich in hits. Some 4% of all compounds tested hit in one or more screens of this group.

SMILES	ADAM10 inh	ADAM17 inh	aDG glyco act	NR3A LBD binder	FAS TE block
Cc1ccc(S(=O)(=O)N2CCCCC2)cc1C(=O)Nc1ccccn1	-5	-5	0	-1	2
O=C(NC1CC1)C1CCN(C2CCN(C(=O)c3ccc(C(F)(F)F)cc3)CC2)CC1	-5	-2	0	-8	-2
Cc1[nH]n(-c2ncc(-c3ccc(Cl)cc3)s2)c(=O)c1C(c1ccc(Cl)cc1)C(C#N)C#N (configuration not stated)	·	·	0	17*	21
Cc1nc2c3cnn(-c4ccc(C)c(C)c4)c3ncn2n1	-5	-4	0	0	-10
CCOc1cc(-c2nc(-c3ccc(C)nc3OC)no2)cc(OCC)c1OCC	14	0	0	0	-4
CCOC(=O)c1c(NC(=O)CSc2nnnn2-c2ccccc2)sc2c1CCC(C)C2 (configuration not stated)	1	-8	0	17*	15
COc1cccc(C(=O)Nc2nc(-c3ccc(S(=O)(=O)N4CCOCC4)cc3)cs2)c1	4	0	0	-3	23
NC(=O)[C@@H]1CC2(CC(c3cccc(NC(=O)COc4ccc(Cl)cc4)c3)=NO2)CN1C(=O)COc1ccc(Cl)cc1 (some centres not stated)	8	3	0	23*	39
COc1ccc(Nc2nc(Cl)nc(NCc3ccco3)n2)c(OC)c1	2	0	1	1	4
CCOc1ccc(/C=C(\C(=O)O)c2ccc(S(=O)(=O)N3CCCCC3)s2)cc1OC	-47	-11	0	18*	-4
COC(=O)CN(CCc1ccccc1)S(=O)(=O)c1ccc(OC)c(OC)c1	6	-3	0	1	-3
O=C(COC(=O)c1ccc(CO)cc1)Nc1ccc(OC(F)F)cc1	0	-5	1	16*	0
Cc1cc(C)cc(N2CCCn3c2nc2c3c(=O)n(CC(=O)OCc3ccccc3)c(=O)n2C)c1	·	·	0	1	22
O=C(N/N=C/c1c[nH]c2ccc(Br)cc12)C1CC1	3	1	0	10*	-4
CCOc1ccc(-n2nc3ccc(NC(=O)c4ccc5c(c4)OCCO5)cc3n2)cc1	-49	-30	0	19*	9
COc1cccc(Nc2nnc(SCC(=O)Nc3sccc3C(N)=O)s2)c1	5	0	0	3	5
Cc1nn(C)c(C(=O)Nc2cccc(CN3CCOCC3)c2)c1Br	0	0	0	0	-9
Cc1cccc(-c2oc3ccc(-c4ccc5c(c4)OCO5)cc3c2/C=C/c2ccc(N)cc2)c1	·	·	8.1*	3	5
Cc1ccc(S(=O)(=O)N(CC(=O)Nc2cccc([N+](=O)[O-])c2)C(=O)N2CCN(C)CC2)cc1	0	-1	0	2	-3
Cc1noc2ncnc(Sc3ccc(Cl)cc3)c12	1	-2	1	10*	23
Cc1ccc(Cn2cc(S(=O)(=O)c3ccc(C(C)C)cc3)c(=O)c3cc4c(cc32)OCO4)cc1	-2	3	0	4	11
COc1ccc(C=NOCC(=O)OCC(=O)Nc2ccc(OC)cc2)cc1	-1	-6	0	42*	-3
FC(F)(F)c1cccc(N2CCN(c3ccc4nnc(-c5ccccc5)n4n3)CC2)c1	-2	2	0	22*	30
O=C(COc1ccc(/C=N/NS(=O)(=O)c2ccccc2)cc1)NCc1ccccc1	4	-1	0	-2	-4
COc1cc(NC(=O)c2cc3cccc(OC)c3o2)cc(C(=O)Nc2cccc(C(F)(F)F)c2)c1	6	1	0	12*	21
SMILES	ADAM10 inh	ADAM17 inh	aDG glyco act	NR3A LBD binder	FAS TE block
Cc1ccc(N2CC(C(=O)Nc3cc(C(F)(F)F)ccc3N3CCCC3)CC2=O)cc1 (configuration not stated)	-2	0	0	-2	21
O=C(NCCOc1ccccc1)C1CCCN1C(=O)c1cccs1 (configuration not stated)	2	-2	0	1	-4
COc1cc2nc(Nc3ccc(C)c(C)c3)nc(N)c2cc1OC	-8	-7	0	16*	-4
O=C(Nc1ccccc1)c1cc(S(=O)(=O)N2CCOCC2)cs1	0	-5	0	1	-5
O=C(Nc1ccc2c(c1)oc1ccccc12)c1ccncc1	-125	-31	1	15*	-5
C=CCn1c(-c2cccs2)nc2nc3ccccc3nc21	i	i	0	-1	-3
CC(C)(C)NC(=O)/C=C/c1cccc(C(F)(F)F)c1	3	0	0	1	-9
COc1cccc(C(=O)NNC(=O)c2sccc2-n2cccc2)c1	10	-2	0	-1	-1
CCOc1ccc(-c2nnc3ccc(SCC(=O)Nc4nc5ccc(C)cc5s4)nn23)cc1	-2	-2	1	22*	15
COc1ccc(NC(=O)C(=O)NCCO)cc1Cl	-3	-1	0	-7	-8
CC1CCN(S(=O)(=O)c2ccc(C(=O)OC(C)C(=O)N(C)C3CCCCC3)cc2)CC1 (configuration not stated)	-4	-4	0	15*	1
COc1ccc(CNc2nc(C)c([N+](=O)[O-])c(C)c2C#N)cc1	4	2	0	-8	43
Nc1ccc2oc(=O)c(-c3ccccc3)cc2c1	-1	-4	0	2	-3
O=C(C1=NN(c2ccccc2)C2C(=O)N(c3ccc(Cl)cc3)C(=O)C12)c1ccccc1 (configuration not stated)	9	-1	0	-2	5
CCOC(=O)[C@]12CCCCC/C=C\1N(Cc1ccc(OC)cc1)C(=O)[C@H]2CC(=O)N1CCCCC1	5	0	·	·	·
COc1cc(/C=C/c2nc3ccccc3c(=O)[nH]2)cc(Br)c1O	-4	-6	0	23*	0
O=C(CCCN1C(=O)/C(=C/c2ccccc2Cl)SC1=S)NNC(=O)c1ccc(Cl)cc1Cl	21*	2	0	2	-1
Oc1ccc(Nc2nc(-c3ccc(O)cc3)cs2)cc1	-7	-4	0	12*	4
COc1ccc(-c2cc(-c3ccccc3)nc(SCC(=O)Nc3ncc(C)s3)c2C#N)cc1	-21	-5	0	20*	38
O=C(Nc1ccccc1C(=O)N1CCCCCC1)c1ccccc1	-6	-1	0	0	-3
O=C(O)c1ccc(NC(=O)c2cccc(C(=O)Nc3ccc(C(=O)O)cc3)c2)cc1	2	5	0	1	-5
Cc1ccc(NC(=S)N(CCN2CCCCC2)Cc2ccco2)cc1	1	-1	0	-5	-5
O=C(Nc1ccc2c(c1)oc1ccccc12)c1cccnc1	0	0	1	17*	1
